Source: PubChem BioAssay (EPA / NIEHS)
Active and inactive are the calls of the source. How the source made its calls: active means hit-call score of the fitted dose curve at least 0.9, where 1 is the maximum; inactive means score below 0.9.

Biological target: Heat shock factor protein 1 (Homo sapiens) (UniProt Q00613)
Test: ATG_HSE_CIS: Attagene CIS-FACTORIAL HepG2 Assay for human Heat Shock Transcription Factor 1 (HSE) (AID 2282953)
Conditions: HepG2 HSE cis-reporter, Attagene RNA transcription; actives raise or lower the signal
Outline: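 Endogenous transcription factor activity in transiently transfected HepG2, read as reporter mRNA by RT-PCR with fluorescent capillary electrophoresis after 24 h. Gain or loss of signal fitted versus DMSO baseline.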

Chain of Heat shock factor protein 1 (Homo sapiens) (Q00613 whole entry, looked up): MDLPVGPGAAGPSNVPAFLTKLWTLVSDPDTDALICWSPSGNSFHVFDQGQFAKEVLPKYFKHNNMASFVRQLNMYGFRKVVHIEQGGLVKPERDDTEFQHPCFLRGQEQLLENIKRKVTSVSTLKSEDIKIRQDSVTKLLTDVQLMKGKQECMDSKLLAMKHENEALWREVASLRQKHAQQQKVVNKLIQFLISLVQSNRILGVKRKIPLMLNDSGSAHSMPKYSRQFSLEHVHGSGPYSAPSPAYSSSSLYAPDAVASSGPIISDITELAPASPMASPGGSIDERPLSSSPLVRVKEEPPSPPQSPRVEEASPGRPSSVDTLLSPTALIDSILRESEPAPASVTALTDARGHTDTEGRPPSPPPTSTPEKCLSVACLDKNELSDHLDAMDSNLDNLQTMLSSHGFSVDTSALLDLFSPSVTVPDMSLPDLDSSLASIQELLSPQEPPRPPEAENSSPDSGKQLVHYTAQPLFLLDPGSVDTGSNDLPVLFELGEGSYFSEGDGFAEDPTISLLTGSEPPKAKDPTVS

**Q.** Which outcome does the source give for Nc1ccc(S(=O)(=O)Nc2nccs2)cc1 here?
**A.** Its outcome is “inactive”.

**Q.** Which outcome does the source give for C=C(C)C(=O)OCC(F)(F)C(F)(F)C(F)(F)F here?
**A.** The outcome was “inactive”.

**Q.** With O=P(O)(O)OCCC(F)(F)C(F)(F)C(F)(F)C(F)(F)C(F)(F)C(F)(F)F as the molecule, how does the outcome read?
**A.** The outcome was “inactive”.

**Q.** Which outcome does the source give for CC(=O)Nc1ccc(N=Nc2cc(C)ccc2O)cc1 here?
**A.** The outcome was “inactive”.

**Q.** For CCc1c(Br)c(Br)c(Br)c(Br)c1Br, which outcome is on record?
**A.** The outcome was “inactive”.

**Q.** Which outcome does the source give for CC(C)(C)c1ccc(OC2CCCCC2O)cc1 (centres undefined) here?
**A.** The outcome was “inactive”.

**Q.** Which outcome does the source give for CC(C)OC(=O)c1ccccc1C(=O)OC(C)C here?
**A.** The outcome was “inactive”.

**Q.** Which outcome does the source give for OC[C@@H](O)[C@@H](O)[C@H](O)[C@@H](O)CO here?
**A.** Its outcome is “inactive”.

**Q.** With CN(C)Cc1ccccc1O as the molecule, how does the outcome read?
**A.** Its outcome is “inactive”.

**Q.** For CCc1ccc(C(c2ccc(CC)cc2)C(Cl)Cl)cc1, which outcome is on record?
**A.** The outcome was “inactive”.

**Q.** Which outcome does the source give for CC(C)c1ccccc1N here?
**A.** The outcome was “inactive”.

**Q.** With C1COCCN1 as the molecule, how does the outcome read?
**A.** Its outcome is “inactive”.

**Q.** With COC(=O)CCC(F)(F)C(F)(F)C(F)(F)C(F)(F)F as the molecule, how does the outcome read?
**A.** The outcome was “inactive”.

**Q.** With C=CC(=O)OCC(F)(F)C(F)(F)C(F)(F)C(F)(F)C(F)(F)C(F)(F)C(F)(F)F as the molecule, how does the outcome read?
**A.** Its outcome is “inactive”.

**Q.** Which outcome does the source give for O=S(=O)(O)c1ccc2ccccc2c1 here?
**A.** Its outcome is “inactive”.

**Q.** For CCCCC(CC)COP(=O)(O)OCC(CC)CCCC (centres undefined), which outcome is on record?
**A.** The outcome was “inactive”.

**Q.** For COC(=O)C1CCC(C(=O)OC)CC1 (centres undefined), which outcome is on record?
**A.** The outcome was “inactive”.

**Q.** Which outcome does the source give for Nc1cc(Cl)c(N)c(Cl)c1 here?
**A.** Its outcome is “inactive”.

**Q.** For O=C(O)C(F)(F)C(F)(F)OC(F)(F)F, which outcome is on record?
**A.** Its outcome is “inactive”.

**Q.** Which outcome does the source give for CC(C)=CCCC(C)CCOC(=O)C(C)C (centres undefined) here?
**A.** The outcome was “inactive”.

**Q.** For N=C(N)C(F)(F)C(F)(F)C(F)(F)C(F)(F)C(F)(F)C(F)(F)C(F)(F)F, which outcome is on record?
**A.** Its outcome is “inactive”.

**Q.** For O=C(Cl)C(F)(F)C(F)(F)C(F)(F)C(F)(F)C(F)(F)C(F)(F)C(F)(F)C(F)(F)F, which AC50 is on record?
**A.** Its AC50 is 49.6 µM (active).

**Q.** Which outcome does the source give for C=CC(F)(F)C(F)(F)C(F)(F)C(F)(F)C(F)(F)C(F)(F)C(F)(F)C(F)(F)F here?
**A.** Its outcome is “inactive”.

**Q.** For CS(C)(=O)=O, which outcome is on record?
**A.** The outcome was “inactive”.

**Q.** With O=C(O)C(F)(F)C(F)(F)C(F)(F)C(F)(F)C(F)(F)C(F)(F)C(F)(F)C(F)(F)C(F)(F)C(F)(F)C(F)(F)C(F)(F)F as the molecule, how does the outcome read?
**A.** The outcome was “inactive”.

**Q.** Which outcome does the source give for O=C(O)C(F)(F)C(F)(F)C(F)(F)C(F)(F)F here?
**A.** The outcome was “inactive”.

**Q.** For Cc1ccc(S(=O)(=O)OCC(F)(F)C(F)(F)C(F)(F)C(F)(F)C(F)(F)C(F)F)cc1, which outcome is on record?
**A.** Its outcome is “inactive”.

**Q.** For Cc1ccc(S(=O)(=O)NCl)cc1, which outcome is on record?
**A.** The outcome was “inactive”.

**Q.** With C=C(C)C(=O)OCC(F)(F)C(F)(F)C(F)(F)C(F)(F)C(F)(F)C(F)(F)C(F)(F)F as the molecule, how does the outcome read?
**A.** Its outcome is “inactive”.

**Q.** For FC(F)(F)C(F)(F)C(F)(F)C(F)(F)C(F)(F)C(F)(F)CCS, which outcome is on record?
**A.** The outcome was “inactive”.

**Q.** Which outcome does the source give for CCCCCC=O here?
**A.** The outcome was “inactive”.

**Q.** For CCCCCCCCC(F)(F)C(F)(F)C(F)(F)C(F)(F)C(F)(F)C(F)(F)F, which outcome is on record?
**A.** Its outcome is “inactive”.

**Q.** Which outcome does the source give for Cc1cc(C)cc(O)c1 here?
**A.** Its outcome is “inactive”.

**Q.** For O=S(=O)(OCCOC(F)(F)F)C(F)(F)F, which outcome is on record?
**A.** The outcome was “inactive”.

Test system: not listed separately
Test: ATG_MRE_CIS: Attagene CIS-FACTORIAL HepG2 Assay for human Metal Responsive Element (MRE) (AID 2282954)
Conditions: HepG2 MRE cis-reporter transcription, Attagene multiplex; actives raise or lower the signal
Outline: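 HepG2 cells transiently transfected with cis-element-driven reporter units; mRNA measured 24 h after dosing. Reporter transcripts quantified by RT-PCR, FAM labelling, HpaI digestion and capillary electrophoresis; bidirectional fit versus DMSO.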

**Q.** For Nc1ccc(S(=O)(=O)Nc2nccs2)cc1, which outcome is on record?
**A.** The outcome was “inactive”.

**Q.** With C=C(C)C(=O)OCC(F)(F)C(F)(F)C(F)(F)F as the molecule, how does the outcome read?
**A.** The outcome was “inactive”.

**Q.** Which outcome does the source give for O=P(O)(O)OCCC(F)(F)C(F)(F)C(F)(F)C(F)(F)C(F)(F)C(F)(F)F here?
**A.** Its outcome is “inactive”.

**Q.** With CC(=O)Nc1ccc(N=Nc2cc(C)ccc2O)cc1 as the molecule, how does the AC50 read?
**A.** Its AC50 is 27.6 µM (active).

**Q.** For FC(F)(F)C(F)(F)C(F)(F)C(F)(F)CCI, which outcome is on record?
**A.** The outcome was “inactive”.

**Q.** With CCc1c(Br)c(Br)c(Br)c(Br)c1Br as the molecule, how does the outcome read?
**A.** The outcome was “inactive”.

**Q.** For CC(C)(C)c1ccc(OC2CCCCC2O)cc1 (centres undefined), which outcome is on record?
**A.** The outcome was “inactive”.

**Q.** Which outcome does the source give for CC(C)OC(=O)c1ccccc1C(=O)OC(C)C here?
**A.** Its outcome is “inactive”.

**Q.** Which outcome does the source give for OC[C@@H](O)[C@@H](O)[C@H](O)[C@@H](O)CO here?
**A.** Its outcome is “inactive”.

**Q.** With CN(C)Cc1ccccc1O as the molecule, how does the outcome read?
**A.** Its outcome is “inactive”.

**Q.** For CCc1ccc(C(c2ccc(CC)cc2)C(Cl)Cl)cc1, which outcome is on record?
**A.** The outcome was “inactive”.

**Q.** For CC(C)c1ccccc1N, which outcome is on record?
**A.** Its outcome is “inactive”.

**Q.** For C1COCCN1, which outcome is on record?
**A.** The outcome was “inactive”.

**Q.** For COC(=O)CCC(F)(F)C(F)(F)C(F)(F)C(F)(F)F, which outcome is on record?
**A.** The outcome was “inactive”.

**Q.** For C=CC(=O)OCC(F)(F)C(F)(F)C(F)(F)C(F)(F)C(F)(F)C(F)(F)C(F)(F)F, which outcome is on record?
**A.** The outcome was “inactive”.

**Q.** Which outcome does the source give for O=S(=O)(O)c1ccc2ccccc2c1 here?
**A.** The outcome was “inactive”.

**Q.** Which outcome does the source give for CCCCC(CC)COP(=O)(O)OCC(CC)CCCC (centres undefined) here?
**A.** Its outcome is “inactive”.

**Q.** Which outcome does the source give for COC(=O)C1CCC(C(=O)OC)CC1 (centres undefined) here?
**A.** Its outcome is “inactive”.

**Q.** Which outcome does the source give for Nc1cc(Cl)c(N)c(Cl)c1 here?
**A.** The outcome was “inactive”.

**Q.** With O=C(O)C(F)(F)C(F)(F)OC(F)(F)F as the molecule, how does the outcome read?
**A.** The outcome was “inactive”.

**Q.** Which outcome does the source give for CC(C)=CCCC(C)CCOC(=O)C(C)C (centres undefined) here?
**A.** Its outcome is “inactive”.

**Q.** Which outcome does the source give for N=C(N)C(F)(F)C(F)(F)C(F)(F)C(F)(F)C(F)(F)C(F)(F)C(F)(F)F here?
**A.** Its outcome is “inactive”.

**Q.** Which AC50 does the source give for O=C(Cl)C(F)(F)C(F)(F)C(F)(F)C(F)(F)C(F)(F)C(F)(F)C(F)(F)C(F)(F)F here?
**A.** The AC50 was 48 µM (active).

**Q.** With C=CC(F)(F)C(F)(F)C(F)(F)C(F)(F)C(F)(F)C(F)(F)C(F)(F)C(F)(F)F as the molecule, how does the outcome read?
**A.** Its outcome is “inactive”.

**Q.** With CS(C)(=O)=O as the molecule, how does the outcome read?
**A.** The outcome was “inactive”.

**Q.** Which outcome does the source give for O=C(O)C(F)(F)C(F)(F)C(F)(F)C(F)(F)C(F)(F)C(F)(F)C(F)(F)C(F)(F)C(F)(F)C(F)(F)C(F)(F)C(F)(F)F here?
**A.** The outcome was “inactive”.

**Q.** For O=C(O)C(F)(F)C(F)(F)C(F)(F)C(F)(F)F, which outcome is on record?
**A.** The outcome was “inactive”.

**Q.** For Cc1ccc(S(=O)(=O)OCC(F)(F)C(F)(F)C(F)(F)C(F)(F)C(F)(F)C(F)F)cc1, which outcome is on record?
**A.** Its outcome is “inactive”.

**Q.** For Cc1ccc(S(=O)(=O)NCl)cc1, which outcome is on record?
**A.** The outcome was “inactive”.

**Q.** For C=C(C)C(=O)OCC(F)(F)C(F)(F)C(F)(F)C(F)(F)C(F)(F)C(F)(F)C(F)(F)F, which outcome is on record?
**A.** The outcome was “inactive”.

**Q.** Which outcome does the source give for FC(F)(F)C(F)(F)C(F)(F)C(F)(F)C(F)(F)C(F)(F)CCS here?
**A.** Its outcome is “inactive”.

**Q.** With CCCCCC=O as the molecule, how does the outcome read?
**A.** Its outcome is “inactive”.

**Q.** For CCCCCCCCC(F)(F)C(F)(F)C(F)(F)C(F)(F)C(F)(F)C(F)(F)F, which outcome is on record?
**A.** The outcome was “inactive”.

**Q.** For Cc1cc(C)cc(O)c1, which outcome is on record?
**A.** The outcome was “inactive”.

**Q.** With O=S(=O)(OCCOC(F)(F)F)C(F)(F)F as the molecule, how does the outcome read?
**A.** Its outcome is “inactive”.
